Source: PubChem (several laboratories)
ABHD5 PLIN5 PPI: blocks binding of human ABHD5 to perilipin-5; Split G. princeps luciferase complementation, luminescence, 4 h; inhibition, % at 4 µM; 360,000 compounds, 0.78% hits; Q00G26+Q8WTS1; AID 602281;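 active = inhibition above the mean inhibition across every tested compound plus 3 SD, cut at about 22% in these data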
Target sequence (Q00G26 whole entry, looked up): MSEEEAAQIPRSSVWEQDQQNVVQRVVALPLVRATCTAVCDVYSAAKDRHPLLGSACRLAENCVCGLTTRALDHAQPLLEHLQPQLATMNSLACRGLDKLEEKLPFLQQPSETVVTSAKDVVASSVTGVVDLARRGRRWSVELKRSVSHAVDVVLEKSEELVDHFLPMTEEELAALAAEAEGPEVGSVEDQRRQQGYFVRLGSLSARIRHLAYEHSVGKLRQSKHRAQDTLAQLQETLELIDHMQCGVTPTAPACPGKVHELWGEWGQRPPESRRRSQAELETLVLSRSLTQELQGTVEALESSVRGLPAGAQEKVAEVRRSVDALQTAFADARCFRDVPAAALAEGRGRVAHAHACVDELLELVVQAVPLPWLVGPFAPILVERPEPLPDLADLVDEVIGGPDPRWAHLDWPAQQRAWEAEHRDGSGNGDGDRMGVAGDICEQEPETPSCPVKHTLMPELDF
Target sequence (Q8WTS1 whole entry, looked up): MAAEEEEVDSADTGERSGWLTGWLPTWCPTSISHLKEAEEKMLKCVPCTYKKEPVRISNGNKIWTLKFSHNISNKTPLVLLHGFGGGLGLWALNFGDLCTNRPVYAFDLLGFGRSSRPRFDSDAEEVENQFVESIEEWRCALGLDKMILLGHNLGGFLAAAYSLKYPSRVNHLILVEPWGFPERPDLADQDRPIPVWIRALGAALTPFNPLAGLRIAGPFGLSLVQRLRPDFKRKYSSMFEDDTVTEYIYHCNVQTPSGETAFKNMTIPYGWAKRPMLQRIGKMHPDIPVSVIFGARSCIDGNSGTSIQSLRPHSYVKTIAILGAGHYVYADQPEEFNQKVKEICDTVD
HIF-2a inh: blocks HIF-2a reporter activity | AID 624352 | inhibition, % at 18.8 µM | 360,000 compounds, 0.72% hits | 786-0 RCC cells HIF-2a reporter, luciferase luminescence, overnight;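 active = inhibition of the luminescence signal of 40% or more relative to plate controls, in a single-dose primary screen at 18.75 µM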
KKLEB tox: CF airway cell cytotoxicity counter-screen; KKLEB CF airway cells viability, ATPlite luminescence, overnight; active compounds read low; cells stimulated with P. aeruginosa culture filtrate; activity change (cytotoxicity), % at 5 µM; 360,000 compounds, 0.36% hits; AID 602141;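 active = corrected activity change at or below -50% at 5 µM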
TRPM1 prom inh: MITF TRPM1 promoter inhibition in SK-MEL-5 cells. AID 488899. 330,000 compounds, 0.83% hits. inhibition, % at 12.5 µM. SK-MEL-5 TRPM1 promoter luciferase, 24 h;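 active = mean inhibition across replicates of 60% or more, whatever share of single replicates reaches that level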
CF NFkB block: cystic fibrosis NF-kB activation inhibition. KKLEB NF-kB-GFP reporter, PAF-induced, GFP fluorescence overnight. 360,000 compounds, 0.86% hits. inhibition, % at 5 µM. AID 588850;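 active = at least 50% inhibition at 5 µM, scaled per plate between neutral and stimulator controls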;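 also: PAF is a Pseudomonas aeruginosa culture filtrate used as stimulus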
Peg3 prom inh: Peg3 promoter activity inhibition; HeLa PEG-Prom luciferase reporter, luminescence, overnight; inhibition, % at 20 µM; 360,000 compounds, 1.7% hits;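 active = inhibition of at least 50% at 20 µM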
A number is an active result. Hits are enriched below; roughly 3% of the tested compounds scored in any of these assays.

What do the screens show for `CCOC(=O)c1cc(-c2cccc(O)c2)oc1C`?
ABHD5 PLIN5 PPI: inactive; HIF-2a inh: inactive

How did Cc1ccc(C(CNS(=O)(=O)c2ccc(Br)cc2)N2CCN(C)CC2)cc1 (stereo unspecified) do in these assays?
ABHD5 PLIN5 PPI: inactive; HIF-2a inh: inactive; KKLEB tox: inactive; TRPM1 prom inh: 80; CF NFkB block: inactive; Peg3 prom inh: inactive

Results for COc1ccc(/C=C2/C(=O)ON=C2c2ccccc2)cc1OC ?
ABHD5 PLIN5 PPI: inactive; HIF-2a inh: 41; KKLEB tox: inactive; TRPM1 prom inh: inactive; CF NFkB block: inactive; Peg3 prom inh: inactive

How did COc1cc(OC)cc(C(=O)NC(=S)NCCc2ccccc2)c1 do in these assays?
ABHD5 PLIN5 PPI: inactive; HIF-2a inh: inactive; KKLEB tox: inactive; TRPM1 prom inh: inactive; CF NFkB block: inactive; Peg3 prom inh: inactive

Results for O=C1CN(C(=O)COc2ccc(Cl)c(Cl)c2)c2ccccc2N1 ?
ABHD5 PLIN5 PPI: inactive; HIF-2a inh: inactive; KKLEB tox: inactive; TRPM1 prom inh: inactive; CF NFkB block: inactive; Peg3 prom inh: inactive

Results for CN(Cc1cc(Cl)cc(Cl)c1)CC(C(=O)c1ccccc1)c1ccccc1 (stereo unspecified) ?
ABHD5 PLIN5 PPI: inactive; HIF-2a inh: inactive; KKLEB tox: inactive; TRPM1 prom inh: 83.5; CF NFkB block: inactive; Peg3 prom inh: inactive

How did COc1ccc(C(=O)Nc2ccc(-c3ccc(C)o3)cc2)cc1S(=O)(=O)N1CCOCC1 do in these assays?
ABHD5 PLIN5 PPI: 22; HIF-2a inh: inactive; KKLEB tox: inactive; TRPM1 prom inh: inactive; CF NFkB block: inactive; Peg3 prom inh: inactive

How did COc1ccccc1/C=C/C1(C(=O)NC2CCCC2)CC(=O)N1c1ccc(F)cc1 (stereo unspecified) do in these assays?
ABHD5 PLIN5 PPI: inactive; HIF-2a inh: inactive; KKLEB tox: -77; TRPM1 prom inh: inactive; CF NFkB block: 80; Peg3 prom inh: inactive

How did CCOC1=C2CN(S(=O)(=O)c3ccc(C)cc3)[C@H](c3cccc4ccccc34)C[C@H]2C(C#N)(C#N)C(C#N)(C#N)C1 do in these assays?
ABHD5 PLIN5 PPI: inactive; HIF-2a inh: inactive; KKLEB tox: inactive; CF NFkB block: inactive; Peg3 prom inh: 52

How did CCC(C)Sc1cc(-c2nc3ccc(Cl)cn3c2NC2CCCCC2)ccc1OC (stereo unspecified) do in these assays?
ABHD5 PLIN5 PPI: inactive; HIF-2a inh: inactive; KKLEB tox: inactive; TRPM1 prom inh: inactive; CF NFkB block: inactive; Peg3 prom inh: inactive

How did O=C(COC(=O)c1c2c(nc3ccccc13)CCCC2)Nc1ccc2c(c1)OCO2 do in these assays?
ABHD5 PLIN5 PPI: inactive; HIF-2a inh: inactive; KKLEB tox: inactive; TRPM1 prom inh: inactive; CF NFkB block: inactive; Peg3 prom inh: inactive

Results for CCCc1nc(SCC(=O)N2CCC(Cc3ccccc3)CC2)c2c(=O)n(C)c(=O)n(C)c2n1 ?
ABHD5 PLIN5 PPI: inactive; HIF-2a inh: inactive; KKLEB tox: inactive; TRPM1 prom inh: inactive; CF NFkB block: inactive; Peg3 prom inh: 98.7

How did CCCCCc1ccc(OCCOCCn2c[n+](C)c3ccccc32)c(CCCCC)c1 do in these assays?
ABHD5 PLIN5 PPI: inactive; HIF-2a inh: inactive; KKLEB tox: inactive; TRPM1 prom inh: 77; CF NFkB block: inactive; Peg3 prom inh: 105

What do the screens show for `CCOc1cc(/C=N/NC(=O)c2ccc(CN3CCOCC3)cc2)ccc1OC`?
ABHD5 PLIN5 PPI: inactive; HIF-2a inh: inactive; KKLEB tox: inactive; TRPM1 prom inh: inactive; CF NFkB block: inactive; Peg3 prom inh: inactive

How did Cn1c(=O)cc(OCC(=O)NCc2ccccn2)c2ccccc21 do in these assays?
ABHD5 PLIN5 PPI: 73; HIF-2a inh: inactive; KKLEB tox: inactive; TRPM1 prom inh: inactive; CF NFkB block: inactive; Peg3 prom inh: inactive

What do the screens show for `O=C(Cc1ccc(Cl)cc1Cl)OCC(=O)N1CCCCC1`?
ABHD5 PLIN5 PPI: inactive; HIF-2a inh: inactive; KKLEB tox: inactive; TRPM1 prom inh: inactive; CF NFkB block: inactive; Peg3 prom inh: inactive

Results for CCOc1ccc(C(=O)Nc2cccc(C(=O)O)c2)cc1Cl ?
ABHD5 PLIN5 PPI: inactive; HIF-2a inh: 63; KKLEB tox: inactive; TRPM1 prom inh: inactive; CF NFkB block: inactive; Peg3 prom inh: inactive

How did CCc1nc2ccc(C(=O)NCCNC(C)=O)cn2c1N(CC)CCOC do in these assays?
ABHD5 PLIN5 PPI: inactive; HIF-2a inh: inactive; KKLEB tox: inactive; CF NFkB block: inactive; Peg3 prom inh: inactive
